Reference: article PMC7862700, “An all-to-all approach to the identification of sequence-specific readers for epigenetic DNA modifications on cytosine”

What was measured:
Assay in all cases: DAPPL (digital affinity profiling via proximity ligation, sequencing); 10 mM Tris-HCl pH 7.5, 50 mM NaCl, 1 mM DTT, 4% glycerol, room temperature, 30 min; GST-TFs on glutathione beads, 16-mer random dsDNA library, 0.1% formaldehyde crosslink after washing; high values mean tight binding
[1] = target: T1, FLI1 (Homo sapiens, UniProt Q01543 1-452); settings: protein: recombinant; tags: N-terminal GST; dsDNA, one strand shown
T1 sequence: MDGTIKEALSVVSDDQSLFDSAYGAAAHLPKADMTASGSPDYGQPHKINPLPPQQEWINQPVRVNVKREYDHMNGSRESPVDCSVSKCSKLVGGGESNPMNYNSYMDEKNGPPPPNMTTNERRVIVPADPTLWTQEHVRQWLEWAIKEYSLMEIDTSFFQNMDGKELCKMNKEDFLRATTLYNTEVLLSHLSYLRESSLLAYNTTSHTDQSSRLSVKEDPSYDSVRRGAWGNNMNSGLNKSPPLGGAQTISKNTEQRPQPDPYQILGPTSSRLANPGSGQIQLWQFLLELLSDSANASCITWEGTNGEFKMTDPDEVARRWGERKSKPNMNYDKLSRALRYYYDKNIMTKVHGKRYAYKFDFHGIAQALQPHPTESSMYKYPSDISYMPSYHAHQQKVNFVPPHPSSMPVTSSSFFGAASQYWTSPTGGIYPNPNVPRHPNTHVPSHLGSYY
In short: (§1)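 A tag-only sample was pooled with DNA-barcoded human transcription factors that had been expressed in yeast as GST fusions and captured on glutathione beads. The pools were incubated for 30 min at room temperature with 200 nmole of a random double-stranded 16-mer DNA library in Tris/NaCl/DTT/glycerol buffer, then washed, crosslinked with 0.1% formaldehyde, proximity-ligated (BsaI/T4 ligase, 1 h, 37 °C), PCR-amplified and sequenced on an Illumina NextSeq500. Binding signal is each hexamer's read frequency for a factor divided by its frequency for the tag-only sample.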

[2] = target: T2, ELK1 (Homo sapiens, UniProt P19419 1-428); settings: protein: recombinant; tags: N-terminal GST; dsDNA, one strand shown
T2 sequence: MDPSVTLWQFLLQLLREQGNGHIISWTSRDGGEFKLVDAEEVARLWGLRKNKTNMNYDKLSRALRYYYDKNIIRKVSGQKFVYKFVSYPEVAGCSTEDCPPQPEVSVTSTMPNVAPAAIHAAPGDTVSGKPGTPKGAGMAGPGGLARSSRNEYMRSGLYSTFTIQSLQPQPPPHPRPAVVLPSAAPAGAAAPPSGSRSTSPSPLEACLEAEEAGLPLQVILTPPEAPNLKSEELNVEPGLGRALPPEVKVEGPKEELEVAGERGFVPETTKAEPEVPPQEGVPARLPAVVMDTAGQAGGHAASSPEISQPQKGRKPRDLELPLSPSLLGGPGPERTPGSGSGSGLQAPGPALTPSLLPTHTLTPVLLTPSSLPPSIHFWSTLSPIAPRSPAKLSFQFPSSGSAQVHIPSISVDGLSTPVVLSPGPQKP
In short: as §1

[3] = target: T3, GABPA (Homo sapiens, UniProt Q06546 1-454); settings: protein: recombinant; tags: N-terminal GST; dsDNA, one strand shown
T3 sequence: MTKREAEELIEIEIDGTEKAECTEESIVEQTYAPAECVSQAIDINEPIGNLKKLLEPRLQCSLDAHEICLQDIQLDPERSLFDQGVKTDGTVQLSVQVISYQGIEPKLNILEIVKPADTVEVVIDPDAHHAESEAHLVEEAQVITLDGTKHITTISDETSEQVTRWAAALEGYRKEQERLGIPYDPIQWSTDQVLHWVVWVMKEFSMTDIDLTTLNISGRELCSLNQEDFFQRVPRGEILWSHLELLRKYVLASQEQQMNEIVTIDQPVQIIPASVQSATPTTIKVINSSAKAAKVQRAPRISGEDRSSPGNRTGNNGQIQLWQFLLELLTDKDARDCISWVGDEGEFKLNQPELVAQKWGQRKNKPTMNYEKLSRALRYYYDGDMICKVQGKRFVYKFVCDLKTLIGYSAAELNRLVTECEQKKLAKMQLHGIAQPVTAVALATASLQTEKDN
In short: as §1

[4] = target: T4, ERG (Homo sapiens, UniProt P11308 1-479); settings: protein: recombinant; tags: N-terminal GST; dsDNA, one strand shown
T4 sequence: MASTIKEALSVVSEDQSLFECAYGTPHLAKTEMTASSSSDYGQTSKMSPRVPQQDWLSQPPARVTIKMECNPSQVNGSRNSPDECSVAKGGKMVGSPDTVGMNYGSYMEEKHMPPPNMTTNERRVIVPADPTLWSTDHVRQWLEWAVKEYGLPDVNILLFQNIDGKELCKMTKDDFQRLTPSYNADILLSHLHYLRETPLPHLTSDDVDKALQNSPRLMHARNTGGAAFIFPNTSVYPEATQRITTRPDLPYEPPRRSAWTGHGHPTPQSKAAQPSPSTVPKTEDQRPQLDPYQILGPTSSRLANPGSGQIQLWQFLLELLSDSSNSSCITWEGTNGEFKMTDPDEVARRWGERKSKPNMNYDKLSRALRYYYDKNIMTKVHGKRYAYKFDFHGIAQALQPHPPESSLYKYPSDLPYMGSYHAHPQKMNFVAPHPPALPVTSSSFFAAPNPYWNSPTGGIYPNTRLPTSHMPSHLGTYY
In short: as §1

[5] = target: ELF1 (Homo sapiens, UniProt P32519 1-619); settings: protein: recombinant; tags: N-terminal GST; dsDNA, one strand shown
In short: as §1

[6] = target: T5, EHF (Homo sapiens, UniProt Q9NZC4 1-300); settings: protein: recombinant; tags: N-terminal GST; dsDNA, one strand shown
T5 sequence: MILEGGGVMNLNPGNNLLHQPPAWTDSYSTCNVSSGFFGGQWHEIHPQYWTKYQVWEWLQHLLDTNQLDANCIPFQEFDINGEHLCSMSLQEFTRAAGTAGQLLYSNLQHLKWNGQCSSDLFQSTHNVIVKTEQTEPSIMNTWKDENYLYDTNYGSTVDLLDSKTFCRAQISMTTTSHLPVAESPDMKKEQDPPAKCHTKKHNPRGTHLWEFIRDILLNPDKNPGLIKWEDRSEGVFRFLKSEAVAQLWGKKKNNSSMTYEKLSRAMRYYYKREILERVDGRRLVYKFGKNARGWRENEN
In short: as §1

[7] = target: SPI1 (Homo sapiens, UniProt P17947 1-270); settings: protein: recombinant; tags: N-terminal GST; dsDNA, one strand shown
In short: as §1

[8] = target: SPIB (Homo sapiens, UniProt Q01892 1-262); settings: protein: recombinant; tags: N-terminal GST; dsDNA, one strand shown
In short: as §1

[9] = target: T6, ELK3 (Homo sapiens, UniProt P41970 1-407); settings: protein: recombinant; tags: N-terminal GST; dsDNA, one strand shown
T6 sequence: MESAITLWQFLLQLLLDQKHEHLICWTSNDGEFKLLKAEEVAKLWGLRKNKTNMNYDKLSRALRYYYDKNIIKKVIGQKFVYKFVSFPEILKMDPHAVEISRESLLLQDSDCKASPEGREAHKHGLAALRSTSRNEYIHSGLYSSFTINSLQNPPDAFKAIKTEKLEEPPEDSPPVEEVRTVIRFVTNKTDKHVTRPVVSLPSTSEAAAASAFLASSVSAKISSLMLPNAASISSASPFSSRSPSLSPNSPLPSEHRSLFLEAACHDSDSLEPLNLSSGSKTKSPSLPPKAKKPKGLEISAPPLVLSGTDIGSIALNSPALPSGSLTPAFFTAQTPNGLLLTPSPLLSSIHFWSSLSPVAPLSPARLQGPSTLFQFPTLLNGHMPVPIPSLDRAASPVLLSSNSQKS
In short: as §1

[10] = target: T7, FEV (Homo sapiens, UniProt Q99581 1-238); settings: protein: recombinant; tags: N-terminal GST; dsDNA, one strand shown
T7 sequence: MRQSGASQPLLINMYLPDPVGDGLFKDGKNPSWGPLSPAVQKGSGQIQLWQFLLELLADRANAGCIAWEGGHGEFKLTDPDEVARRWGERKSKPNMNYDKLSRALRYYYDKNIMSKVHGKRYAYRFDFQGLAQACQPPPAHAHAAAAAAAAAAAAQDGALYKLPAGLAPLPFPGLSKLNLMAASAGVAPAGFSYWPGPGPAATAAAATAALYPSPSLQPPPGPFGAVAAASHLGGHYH
In short: as §1

[11] = target: ETV5 (Homo sapiens, UniProt P41161 1-510); settings: protein: recombinant; tags: N-terminal GST; dsDNA, one strand shown
In short: as §1

[12] = target: HSF1 (Homo sapiens, UniProt Q00613 1-529); settings: protein: recombinant; tags: N-terminal GST; chain copies: 3; dsDNA, one strand shown
In short: as §1

[13] = target: T8, SPIC (Homo sapiens, UniProt Q8N5J4 1-248); settings: protein: recombinant; tags: N-terminal GST; dsDNA, one strand shown
T8 sequence: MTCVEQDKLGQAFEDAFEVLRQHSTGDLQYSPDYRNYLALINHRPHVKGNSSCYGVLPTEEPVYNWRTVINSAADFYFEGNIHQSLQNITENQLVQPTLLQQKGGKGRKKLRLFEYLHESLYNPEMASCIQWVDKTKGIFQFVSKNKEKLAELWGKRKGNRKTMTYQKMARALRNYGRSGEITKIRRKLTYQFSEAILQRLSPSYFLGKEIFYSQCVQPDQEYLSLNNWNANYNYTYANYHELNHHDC
In short: as §1

[14] = target: ELF4 (Homo sapiens, UniProt Q99607 1-663); settings: protein: recombinant; tags: N-terminal GST; dsDNA, one strand shown
In short: as §1

[15] = target: T9, ELK4 (Homo sapiens, UniProt P28324-2 1-405); settings: protein: recombinant; tags: N-terminal GST; dsDNA, one strand shown
T9 sequence: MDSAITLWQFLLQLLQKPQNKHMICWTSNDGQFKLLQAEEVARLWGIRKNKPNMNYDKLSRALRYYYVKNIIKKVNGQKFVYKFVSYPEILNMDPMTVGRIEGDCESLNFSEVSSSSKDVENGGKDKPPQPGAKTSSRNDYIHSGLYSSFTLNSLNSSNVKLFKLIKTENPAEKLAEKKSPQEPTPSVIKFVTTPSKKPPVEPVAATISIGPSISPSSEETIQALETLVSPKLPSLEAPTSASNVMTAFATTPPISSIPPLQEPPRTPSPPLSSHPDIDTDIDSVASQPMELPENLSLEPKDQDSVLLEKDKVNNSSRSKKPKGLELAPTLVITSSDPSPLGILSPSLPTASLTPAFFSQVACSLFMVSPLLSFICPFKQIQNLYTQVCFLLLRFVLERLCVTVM
In short: as §1

[16] = target: T10, ETV2 (Homo sapiens, UniProt O00321 1-342); settings: protein: recombinant; tags: N-terminal GST; dsDNA, one strand shown
T10 sequence: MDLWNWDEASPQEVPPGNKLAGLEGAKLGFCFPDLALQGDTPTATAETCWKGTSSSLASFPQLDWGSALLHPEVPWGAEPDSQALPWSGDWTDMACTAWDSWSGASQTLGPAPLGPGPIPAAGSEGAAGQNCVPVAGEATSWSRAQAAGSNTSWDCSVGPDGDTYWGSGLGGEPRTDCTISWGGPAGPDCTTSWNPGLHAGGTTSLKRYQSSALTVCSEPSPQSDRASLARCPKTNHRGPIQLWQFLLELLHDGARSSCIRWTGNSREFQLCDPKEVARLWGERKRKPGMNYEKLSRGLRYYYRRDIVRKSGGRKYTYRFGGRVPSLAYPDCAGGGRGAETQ
In short: as §1

[17] = target: T11, ELF3 (Homo sapiens, UniProt P78545 1-371); settings: protein: recombinant; tags: N-terminal GST; dsDNA, one strand shown
T11 sequence: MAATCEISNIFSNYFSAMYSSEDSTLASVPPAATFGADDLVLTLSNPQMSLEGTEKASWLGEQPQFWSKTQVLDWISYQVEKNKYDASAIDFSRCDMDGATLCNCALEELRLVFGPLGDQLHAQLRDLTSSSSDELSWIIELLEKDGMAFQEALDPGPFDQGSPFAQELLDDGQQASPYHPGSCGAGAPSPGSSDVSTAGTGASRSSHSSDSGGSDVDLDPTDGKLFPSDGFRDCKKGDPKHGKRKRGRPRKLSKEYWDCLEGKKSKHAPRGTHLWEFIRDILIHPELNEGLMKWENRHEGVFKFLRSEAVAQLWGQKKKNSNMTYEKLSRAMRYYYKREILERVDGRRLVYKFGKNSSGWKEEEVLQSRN
In short: as §1

[18] = target: CRX (Homo sapiens, UniProt O43186 1-299); settings: protein: recombinant; tags: N-terminal GST; dsDNA, one strand shown
In short: as §1

[19] = target: ETV1 (Homo sapiens, UniProt P50549 1-477); settings: protein: recombinant; tags: N-terminal GST; dsDNA, one strand shown
In short: as §1

Sequence of ELF4 (Q99607 whole entry): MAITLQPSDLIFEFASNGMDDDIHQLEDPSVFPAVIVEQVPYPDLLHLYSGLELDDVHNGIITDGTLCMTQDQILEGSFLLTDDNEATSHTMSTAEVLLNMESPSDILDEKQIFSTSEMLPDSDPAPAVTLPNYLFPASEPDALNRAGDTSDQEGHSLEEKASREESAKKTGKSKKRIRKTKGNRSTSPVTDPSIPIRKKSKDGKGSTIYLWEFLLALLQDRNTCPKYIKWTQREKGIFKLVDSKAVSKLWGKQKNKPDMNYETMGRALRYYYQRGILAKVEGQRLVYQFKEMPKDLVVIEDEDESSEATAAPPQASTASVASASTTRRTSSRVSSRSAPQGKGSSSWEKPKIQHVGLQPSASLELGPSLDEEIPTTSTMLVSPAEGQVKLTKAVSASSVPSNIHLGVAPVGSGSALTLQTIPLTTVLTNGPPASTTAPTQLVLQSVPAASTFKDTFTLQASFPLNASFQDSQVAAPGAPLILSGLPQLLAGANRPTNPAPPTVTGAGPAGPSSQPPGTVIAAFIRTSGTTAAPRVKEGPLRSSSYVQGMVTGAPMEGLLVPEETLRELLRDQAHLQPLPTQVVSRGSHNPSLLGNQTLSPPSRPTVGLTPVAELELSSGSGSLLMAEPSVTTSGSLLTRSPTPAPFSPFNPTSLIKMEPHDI
Sequence of ELF1 (P32519 whole entry): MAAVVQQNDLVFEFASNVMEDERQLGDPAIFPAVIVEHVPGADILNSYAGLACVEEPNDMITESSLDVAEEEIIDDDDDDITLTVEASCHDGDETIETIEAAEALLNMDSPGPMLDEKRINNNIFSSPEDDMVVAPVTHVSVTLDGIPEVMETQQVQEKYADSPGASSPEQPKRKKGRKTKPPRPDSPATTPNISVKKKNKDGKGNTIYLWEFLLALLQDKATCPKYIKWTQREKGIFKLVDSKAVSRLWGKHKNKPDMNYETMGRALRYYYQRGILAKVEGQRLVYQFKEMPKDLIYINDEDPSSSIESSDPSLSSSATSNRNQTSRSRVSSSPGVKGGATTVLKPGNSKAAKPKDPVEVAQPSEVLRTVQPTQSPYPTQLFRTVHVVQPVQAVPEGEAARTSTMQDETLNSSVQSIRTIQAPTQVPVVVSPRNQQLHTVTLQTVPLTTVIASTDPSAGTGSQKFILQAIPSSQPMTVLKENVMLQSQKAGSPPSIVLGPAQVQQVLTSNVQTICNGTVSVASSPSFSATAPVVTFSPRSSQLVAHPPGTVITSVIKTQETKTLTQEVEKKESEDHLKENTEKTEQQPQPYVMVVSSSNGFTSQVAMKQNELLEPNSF
Sequence of CRX (O43186 whole entry): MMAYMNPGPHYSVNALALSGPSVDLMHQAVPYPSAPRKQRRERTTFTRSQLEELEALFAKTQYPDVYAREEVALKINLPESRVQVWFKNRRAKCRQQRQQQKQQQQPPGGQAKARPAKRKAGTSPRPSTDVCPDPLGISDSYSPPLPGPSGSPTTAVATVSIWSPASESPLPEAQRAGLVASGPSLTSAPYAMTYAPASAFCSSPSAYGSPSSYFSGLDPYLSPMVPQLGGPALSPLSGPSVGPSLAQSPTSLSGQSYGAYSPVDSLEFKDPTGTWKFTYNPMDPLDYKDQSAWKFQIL
Sequence of ETV5 (P41161 whole entry): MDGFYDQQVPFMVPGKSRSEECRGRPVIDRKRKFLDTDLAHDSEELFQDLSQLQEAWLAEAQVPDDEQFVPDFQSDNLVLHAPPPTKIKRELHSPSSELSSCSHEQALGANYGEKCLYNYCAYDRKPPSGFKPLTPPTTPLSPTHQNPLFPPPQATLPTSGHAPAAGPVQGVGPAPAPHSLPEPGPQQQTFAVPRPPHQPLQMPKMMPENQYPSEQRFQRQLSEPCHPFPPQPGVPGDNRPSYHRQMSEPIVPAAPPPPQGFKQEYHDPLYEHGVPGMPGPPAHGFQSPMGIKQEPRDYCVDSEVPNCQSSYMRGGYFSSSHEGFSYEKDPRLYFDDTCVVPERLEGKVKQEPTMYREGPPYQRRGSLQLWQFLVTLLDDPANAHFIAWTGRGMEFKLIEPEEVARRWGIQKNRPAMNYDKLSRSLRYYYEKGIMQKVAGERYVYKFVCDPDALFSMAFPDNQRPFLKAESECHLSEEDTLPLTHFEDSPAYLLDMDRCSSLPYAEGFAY
Sequence of SPIB (Q01892 whole entry): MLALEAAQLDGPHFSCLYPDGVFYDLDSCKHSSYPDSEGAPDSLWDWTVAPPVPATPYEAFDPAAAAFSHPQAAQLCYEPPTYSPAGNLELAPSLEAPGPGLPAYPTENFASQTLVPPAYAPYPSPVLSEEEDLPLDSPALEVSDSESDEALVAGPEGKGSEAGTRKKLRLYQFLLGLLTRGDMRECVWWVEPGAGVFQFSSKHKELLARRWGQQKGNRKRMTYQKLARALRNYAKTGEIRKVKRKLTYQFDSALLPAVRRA
Sequence of ETV1 (P50549 whole entry): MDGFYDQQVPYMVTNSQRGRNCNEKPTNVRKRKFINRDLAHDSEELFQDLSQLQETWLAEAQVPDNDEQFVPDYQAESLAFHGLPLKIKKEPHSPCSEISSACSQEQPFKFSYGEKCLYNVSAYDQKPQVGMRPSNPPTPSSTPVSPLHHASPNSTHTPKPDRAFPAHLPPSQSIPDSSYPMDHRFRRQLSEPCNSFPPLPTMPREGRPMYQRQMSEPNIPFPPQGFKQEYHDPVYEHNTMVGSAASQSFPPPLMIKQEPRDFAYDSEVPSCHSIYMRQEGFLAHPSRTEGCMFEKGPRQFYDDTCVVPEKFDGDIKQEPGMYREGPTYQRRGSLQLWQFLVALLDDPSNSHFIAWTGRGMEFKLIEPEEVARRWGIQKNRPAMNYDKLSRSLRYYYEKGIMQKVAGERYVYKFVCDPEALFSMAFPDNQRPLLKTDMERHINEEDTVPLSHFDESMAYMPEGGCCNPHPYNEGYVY
Sequence of HSF1 (Q00613 whole entry): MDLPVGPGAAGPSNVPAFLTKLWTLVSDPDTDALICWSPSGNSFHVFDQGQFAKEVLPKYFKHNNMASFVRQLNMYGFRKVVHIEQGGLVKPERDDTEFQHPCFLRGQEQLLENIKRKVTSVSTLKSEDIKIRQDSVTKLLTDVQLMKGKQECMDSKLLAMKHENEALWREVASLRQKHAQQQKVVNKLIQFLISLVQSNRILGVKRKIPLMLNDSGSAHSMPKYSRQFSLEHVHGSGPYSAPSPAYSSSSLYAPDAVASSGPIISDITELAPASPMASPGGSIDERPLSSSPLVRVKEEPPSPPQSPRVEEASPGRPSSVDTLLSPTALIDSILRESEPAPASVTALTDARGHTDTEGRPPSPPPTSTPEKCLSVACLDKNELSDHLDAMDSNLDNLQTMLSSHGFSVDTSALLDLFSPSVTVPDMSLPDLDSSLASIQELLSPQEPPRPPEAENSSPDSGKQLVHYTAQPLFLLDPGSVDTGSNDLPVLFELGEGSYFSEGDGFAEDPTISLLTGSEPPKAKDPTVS

TTGTCC was tested, and the binding signal [1] was 1.47 fold enrichment (6-mer frequency, TF over GST control), the binding signal [2] was 1.32 fold enrichment (6-mer frequency, TF over GST control) and the binding signal [3] was 1.41 fold enrichment (6-mer frequency, TF over GST control). The binding signal [4] was 1.4 fold enrichment (6-mer frequency, TF over GST control), the binding signal [5] was 1.3 fold enrichment (6-mer frequency, TF over GST control) and the binding signal [6] was 1.31 fold enrichment (6-mer frequency, TF over GST control). For the same sequence, the binding signal [7] was 1.17 fold enrichment (6-mer frequency, TF over GST control), the binding signal [8] was 1.34 fold enrichment (6-mer frequency, TF over GST control) and the binding signal [9] was 1.43 fold enrichment (6-mer frequency, TF over GST control). For the same sequence, the binding signal [10] was 1.34 fold enrichment (6-mer frequency, TF over GST control), the binding signal [11] was 1.42 fold enrichment (6-mer frequency, TF over GST control) and the binding signal [12] was 1.16 fold enrichment (6-mer frequency, TF over GST control). For the same sequence, the binding signal [13] was 1.3 fold enrichment (6-mer frequency, TF over GST control), the binding signal [14] was 1.26 fold enrichment (6-mer frequency, TF over GST control) and the binding signal [15] was 1.29 fold enrichment (6-mer frequency, TF over GST control). The binding signal [16] was 1.56 fold enrichment (6-mer frequency, TF over GST control), the binding signal [17] was 1.24 fold enrichment (6-mer frequency, TF over GST control) and the binding signal [18] was 1.16 fold enrichment (6-mer frequency, TF over GST control). For the same sequence, the binding signal [19] was 1.23 fold enrichment (6-mer frequency, TF over GST control).
